Values joined by “and” are separate entries in the source; they are usually repeats but may differ in a detail not shown here. Equal values may be shown once. Results filed as inconclusive are left out. Active and inactive are the calls of the source. How the source made its calls: active means hit-call score of the fitted dose curve at least 0.9, where 1 is the maximum; inconclusive means response in the unintended direction; inactive means score below 0.9.

human Protein Tyrosine Phosphatase Non-receptor Type 1 (PTPN1), PTPN1 (gene 5770), sequence (P18031 whole entry, looked up): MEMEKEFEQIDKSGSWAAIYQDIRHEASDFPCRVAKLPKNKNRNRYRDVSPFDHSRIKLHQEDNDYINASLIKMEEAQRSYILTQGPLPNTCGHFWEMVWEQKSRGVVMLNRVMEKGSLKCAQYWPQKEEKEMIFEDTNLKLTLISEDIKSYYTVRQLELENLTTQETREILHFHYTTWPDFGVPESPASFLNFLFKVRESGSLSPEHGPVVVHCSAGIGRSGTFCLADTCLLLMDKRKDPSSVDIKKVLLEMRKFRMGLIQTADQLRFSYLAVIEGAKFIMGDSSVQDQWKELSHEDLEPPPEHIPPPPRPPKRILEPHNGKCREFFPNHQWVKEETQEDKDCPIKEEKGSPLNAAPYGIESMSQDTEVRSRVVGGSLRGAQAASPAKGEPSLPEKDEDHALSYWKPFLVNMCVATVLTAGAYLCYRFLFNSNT
human Phosphatase and Tensin Homolog (PTEN), PTEN (gene 5728), sequence (P60484 whole entry, looked up): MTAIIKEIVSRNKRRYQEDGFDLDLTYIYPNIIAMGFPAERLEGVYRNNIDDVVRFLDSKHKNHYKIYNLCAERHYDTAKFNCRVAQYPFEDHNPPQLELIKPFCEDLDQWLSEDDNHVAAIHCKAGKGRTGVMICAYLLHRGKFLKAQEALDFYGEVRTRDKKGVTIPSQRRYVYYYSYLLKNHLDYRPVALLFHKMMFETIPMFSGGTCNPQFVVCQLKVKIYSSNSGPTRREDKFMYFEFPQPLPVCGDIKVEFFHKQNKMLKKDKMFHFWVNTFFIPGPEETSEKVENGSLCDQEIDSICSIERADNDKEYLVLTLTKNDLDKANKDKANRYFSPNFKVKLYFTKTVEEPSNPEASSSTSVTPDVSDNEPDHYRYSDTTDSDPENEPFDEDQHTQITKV

The target in one assay is Serine/threonine-protein phosphatase PP1-alpha catalytic subunit (Homo sapiens) (UniProt P62136). Description: NVS_ENZ_hPPP1CA: NovaScreen (NVS) Enzymatic Assay for human Protein Phosphatase 1 Aatalytic subunit Alpha (PPP1CA) (AID 2283200). The method, boiled down: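 Chemicals were first screened in duplicate at 25 uM, and those passing threshold (e.g. 30% inhibition) were run as concentration series to 50 uM. Cell-free recombinant protein, 1.33 h read, fluorescent substrate/product mobility-shift detection, normalised to DMSO.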
Serine/threonine-protein phosphatase PP1-alpha catalytic subunit (Homo sapiens), sequence (P62136 whole entry, looked up): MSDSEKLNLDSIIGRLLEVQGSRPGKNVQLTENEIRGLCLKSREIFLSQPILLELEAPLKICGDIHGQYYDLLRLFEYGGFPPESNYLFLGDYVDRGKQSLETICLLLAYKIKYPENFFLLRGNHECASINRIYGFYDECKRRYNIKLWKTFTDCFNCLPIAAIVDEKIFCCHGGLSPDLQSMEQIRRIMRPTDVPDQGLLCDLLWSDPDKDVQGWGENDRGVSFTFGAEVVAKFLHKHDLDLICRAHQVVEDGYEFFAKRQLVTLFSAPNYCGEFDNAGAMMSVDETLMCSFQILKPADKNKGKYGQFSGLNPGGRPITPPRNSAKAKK
As to `CCOC(=O)CC(SP(=O)(OC)OC)C(=O)OCC` (stereo not given), the compound was called inactive.

Take `CCCCN(CC)c1c([N+](=O)[O-])cc(C(F)(F)F)cc1[N+](=O)[O-]`: the call was inactive.

One may read the AC50 as the concentration giving half of the maximal activity seen. Regarding `CCCCSP(=O)(SCCCC)SCCCC`, the AC50 was 10.4 µM (active).

With `CN(C)[C@@H]1C(=O)C(C(N)=O)=C(O)[C@@]2(O)C(=O)C3=C(O)c4c(O)cccc4[C@@](C)(O)[C@H]3[C@H](O)[C@@H]12`, the AC50 was 17.4 µM (active).

Take `CCOP(=S)(OCC)Oc1cc(C)nc(C(C)C)n1`: the outcome was inactive.

As to `O=[N+]([O-])c1cc(C(F)(F)F)c(Cl)c([N+](=O)[O-])c1Nc1ncc(C(F)(F)F)cc1Cl`, the result was inactive.

Turning to `CCOP(=S)(OCC)SCCSCC`, the compound was classed as inactive.

Regarding `CCOP(=O)(OCC)Oc1cc(C)nc(C(C)C)n1`, the call was inactive.

A further assay concerns the target human Protein Tyrosine Phosphatase Non-receptor Type 1 (PTPN1), PTPN1 (gene 5770) (UniProt P18031). Description: NVS_ENZ_hPTPN1: NovaScreen (NVS) Enzymatic Assay for human Protein Tyrosine Phosphatase Non-receptor Type 1 (PTPN1) (AID 2283201). The method, boiled down:
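Chemicals were first tested in duplicate at 25 uM, and those passing threshold went on to singleton concentration series topping at 50 uM. Recombinant enzyme, specific substrate, product separated by mobility shift, fluorescence read at 1.33 h; activity loss relative to DMSO.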
Turning to `S=C1NCCN1`, the compound was called inactive.

For `CN(C)[C@@H]1C(=O)C(C(N)=O)=C(O)[C@@]2(O)C(=O)C3=C(O)c4c(O)cccc4[C@@](C)(O)[C@H]3[C@H](O)[C@@H]12`, the AC50 was 23.1 µM (active).

Regarding `CCOP(=S)(OCC)OC(Cl)C(Cl)(Cl)Cl` (stereo not given), the compound was classed as inactive.

For another assay, the target named is Tyrosine-protein phosphatase non-receptor type 11 (Homo sapiens) (UniProt Q06124). Description: NVS_ENZ_hPTPN11: NovaScreen (NVS) Enzymatic Assay for human Protein Tyrosine Phosphatase Non-receptor Type 11 (PTPN11) (AID 2283202). The protocol: NVS_ENZ_hPTPN11 is a biochemical, single-readout assay that uses extracted gene-proteins in a cell-free assay. Measurements were taken 0.5 hour after chemical dosing in a 384-well plate.NVS_ENZ_hPTPN11 is one of one assay component(s) measured or calculated from the NVS_ENZ_hPTPN11 assay. It is designed to make measurements of enzyme activity, a form of enzyme reporter, as detected with fluorescence intensity signals by Fluorescence and electrophoretic mobility shift technology.Data from the assay component NVS_ENZ_hPTPN11 was analyzed into 1 assay endpoint. This assay endpoint, NVS_ENZ_hPTPN11, was analyzed in the positive analysis fitting direction relative to DMSO as the negative control and baseline of activity. Using a type of enzyme reporter, loss-of-signal activity can be used to understand changes in the enzymatic activity as they relate to the gene PTPN11. Furthermore, this assay endpoint can be referred to as a primary readout, because this assay has produced multiple assay endpoints where this one serves a enzymatic activity function. To generalize the intended target to other relatable targets, this assay endpoint is annotated to the phosphatase intended target family, where the subfamily is non-receptor tyrosine phosphatase.
Tyrosine-protein phosphatase non-receptor type 11 (Homo sapiens), sequence (Q06124 whole entry, looked up): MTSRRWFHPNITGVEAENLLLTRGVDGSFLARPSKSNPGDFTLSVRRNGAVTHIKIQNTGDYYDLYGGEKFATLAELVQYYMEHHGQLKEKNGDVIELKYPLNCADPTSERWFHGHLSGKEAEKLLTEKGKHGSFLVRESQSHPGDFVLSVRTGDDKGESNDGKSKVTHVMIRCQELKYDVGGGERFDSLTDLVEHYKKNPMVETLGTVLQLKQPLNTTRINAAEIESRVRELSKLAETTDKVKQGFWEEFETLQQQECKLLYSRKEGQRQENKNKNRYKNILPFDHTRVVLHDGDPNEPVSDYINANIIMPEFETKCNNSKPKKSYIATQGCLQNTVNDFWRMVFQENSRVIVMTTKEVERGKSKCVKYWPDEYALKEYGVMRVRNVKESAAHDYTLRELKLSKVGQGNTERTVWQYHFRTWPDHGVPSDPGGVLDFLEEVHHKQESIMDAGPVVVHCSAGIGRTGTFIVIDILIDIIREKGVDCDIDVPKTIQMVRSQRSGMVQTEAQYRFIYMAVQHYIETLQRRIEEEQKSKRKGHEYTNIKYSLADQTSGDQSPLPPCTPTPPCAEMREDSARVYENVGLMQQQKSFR
Binding assays used specific radioligands (tritiated, iodinated) with non-radioactive competitive displacement ligands in agonist or antagonist protocols (as indicated) and various reference compounds and inhibitors to titrate specific binding to receptors and transporters. Most enzyme assays (CYPs, kinases, phosphatases, proteases, HDACs) used recombinant protein and specific substrates (fluorescence mostly, some colorimetric and radioactive) and inhibitors, followed by a biochemical separation of substrate and product. All assays for the biochemical HTS were initially run in duplicate at a single concentration (10 uM for CYP450 assays and 25 uM for all others). Assay-chemical combinations meeting a pre-defined threshold (e.g., 30% inhibition and other criteria defined below) were then run in singleton concentration-response format with maximum concentration of 20 uM for CYPs and 50 uM for all others. Each assay was run with positive and negative controls, and concurrent controls on every plate. The follow-up (secondary) screen tested active chemical-pairs in concentration series, as well as a few additional assays not tested in the primary screen, some selected negative inactives, and several cases re-run in the concentration series for confirmatory purposes.
With `S=C1NCCN1`, the outcome was inactive.

For the compound `CNC(=O)Oc1cccc2c1OC(C)(C)O2`, the call was inactive.

`CN(C)[C@@H]1C(=O)C(C(N)=O)=C(O)[C@@]2(O)C(=O)C3=C(O)c4c(O)cccc4[C@@](C)(O)[C@H]3[C@H](O)[C@@H]12`: the AC50 was 10.9 µM (active) and 2.67 µM (active).

`C=C(C)[C@H]1Cc2c(ccc3c2O[C@@H]2COc4cc(OC)c(OC)cc4[C@@H]2C3=O)O1`: the outcome was inactive.

With `CCC(=NOC/C=C/Cl)C1=C(O)CC(C2CCOCC2)CC1=O` (stereo not given), the result was inactive.

In a further assay the target is human Phosphatase and Tensin Homolog (PTEN), PTEN (gene 5728) (UniProt P60484). Description: NVS_ENZ_hPTEN: NovaScreen (NVS) Enzymatic Assay for human Phosphatase and Tensin Homolog (PTEN) (AID 2283203). The method, boiled down:
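Loss of fluorescent product signal after mobility-shift separation reports PTEN activity, recombinant human enzyme, 1 h after compound addition. Single 25 uM duplicate screen, then concentration-response on actives; DMSO baseline.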
On to `CC(C)[C@H](C(=O)O[C@H](C#N)c1cccc(Oc2ccccc2)c1)c1ccc(Cl)cc1`, for which the result was inactive.

As for `CC[C@H](C)[C@H]1O[C@]2(C=C[C@@H]1C)C[C@@H]1C[C@@H](C/C=C(\C)[C@@H](O[C@H]3C[C@H](OC)[C@@H](O[C@H]4C[C@H](OC)[C@@H](NC)[C@H](C)O4)[C@H](C)O3)[C@@H](C)/C=C/C=C3\CO[C@@H]4[C@H](O)C(C)=C[C@@H](C(=O)O1)[C@]34O)O2`, the AC50 is 4.5 nM (active).

`CN(C)[C@@H]1C(=O)C(C(N)=O)=C(O)[C@@]2(O)C(=O)C3=C(O)c4c(O)cccc4[C@@](C)(O)[C@H]3[C@H](O)[C@@H]12`: the AC50 is 2.52 µM (active) and 1.53 µM (active) and 2.46 µM (active).

Take `C#CC(C)(C)NC(=O)c1cc(Cl)cc(Cl)c1`: the outcome was inactive.

Source of the values: PubChem BioAssay (EPA / NIEHS).
